Source: PubChem BioAssay (Tox21)
Several values for one entry are separate records, joined by “and”; a condition that tells them apart may be missing. Identical values can stand only once. Inconclusive results are not listed. Entries that show only a call come without a potency. Where a structure was tested more than once in an assay, its records may differ in their call. Activity calls are given as the source filed them. Unless noted, calls follow the shape of the dose curve; as a rule, active = well fitted curve in the direction sought with a large enough effect in the repeat runs; inconclusive = weak or mixed curves; inactive = no such curve, though single readings can be large; an effect the other way counts as inactive or inconclusive.

Legend:
[1] = biological target: Acetylcholinesterase (Homo sapiens) (UniProt P22303); assay: Acetylcholinesterase (AChE) small molecule antagonists: fluorescence cell-based qHTS assay (AID 1347398; calls by dose curve; also: nearly all actives have a fitted effect of over 50% in size; also: potency is read from the fitted curve at half-maximal effect); details: Potency: AChE activity
Acetylcholinesterase (Homo sapiens), sequence (P22303 whole entry, looked up): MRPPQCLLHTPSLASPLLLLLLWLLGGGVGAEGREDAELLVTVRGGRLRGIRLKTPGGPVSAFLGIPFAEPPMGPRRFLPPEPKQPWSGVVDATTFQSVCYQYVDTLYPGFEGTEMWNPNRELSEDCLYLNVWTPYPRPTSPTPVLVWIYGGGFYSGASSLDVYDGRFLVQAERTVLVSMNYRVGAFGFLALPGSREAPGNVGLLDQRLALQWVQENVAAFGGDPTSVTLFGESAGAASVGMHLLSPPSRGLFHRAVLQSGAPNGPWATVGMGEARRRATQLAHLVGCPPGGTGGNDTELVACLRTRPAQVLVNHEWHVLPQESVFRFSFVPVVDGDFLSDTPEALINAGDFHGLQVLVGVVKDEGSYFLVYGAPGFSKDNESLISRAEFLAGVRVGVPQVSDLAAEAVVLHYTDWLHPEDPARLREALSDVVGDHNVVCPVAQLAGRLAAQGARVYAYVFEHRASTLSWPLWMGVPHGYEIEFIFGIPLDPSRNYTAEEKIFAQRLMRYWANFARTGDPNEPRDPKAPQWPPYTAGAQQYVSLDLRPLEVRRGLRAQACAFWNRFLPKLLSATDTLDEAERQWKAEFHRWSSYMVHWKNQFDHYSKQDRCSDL
Method in brief: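 SH-SY5Y cells (2000/well), attached overnight, incubated with compound 30 min at 37 C. Acetylthiocholine plus Thiolite Green then added for 40 min at room temperature. Thiocholine fluorescence (Ex/Em 490/520 nm) reports cellular AChE activity.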

[2] = biological target: Cytochrome P450 2D6 (Homo sapiens) (UniProt P10635); assay: Cytochrome P450 Family 2 Subfamily D Member 6 (CYP2D6) small molecule antagonists: luciferase reporter qHTS assay (AID 1671196); also: nearly all actives have a fitted effect of over 50% in size; also: potency is read from the fitted curve at half-maximal effect
Cytochrome P450 2D6 (Homo sapiens), sequence (P10635 whole entry, looked up): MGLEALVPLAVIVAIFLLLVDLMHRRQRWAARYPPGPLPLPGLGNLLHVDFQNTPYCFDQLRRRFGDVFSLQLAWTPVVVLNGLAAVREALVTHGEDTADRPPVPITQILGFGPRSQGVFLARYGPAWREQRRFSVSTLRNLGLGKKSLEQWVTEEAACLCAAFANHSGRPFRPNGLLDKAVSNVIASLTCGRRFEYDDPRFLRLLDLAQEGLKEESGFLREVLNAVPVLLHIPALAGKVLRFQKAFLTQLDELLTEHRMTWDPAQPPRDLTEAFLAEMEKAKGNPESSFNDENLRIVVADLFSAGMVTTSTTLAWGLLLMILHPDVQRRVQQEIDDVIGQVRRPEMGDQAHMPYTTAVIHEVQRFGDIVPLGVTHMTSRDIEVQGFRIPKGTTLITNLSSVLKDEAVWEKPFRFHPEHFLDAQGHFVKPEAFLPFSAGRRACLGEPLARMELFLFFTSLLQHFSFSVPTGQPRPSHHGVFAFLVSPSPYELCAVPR
Method in brief: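 Luminescence (RLU), read 20 min after detection reagent, indicated CYP2D6 conversion of proluciferin to luciferin during a 1 h NADPH-dependent reaction at room temperature.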

[3] = biological target: Cytochrome P450 2C19 (Homo sapiens) (UniProt P33261); assay: Cytochrome P450 Family 2 Subfamily C Member 19 (CYP2C19) small molecule antagonists: luciferase reporter qHTS assay (AID 1671197); also: nearly all actives have a fitted effect of over 65% in size; also: potency is read from the fitted curve at half-maximal effect
Cytochrome P450 2C19 (Homo sapiens), sequence (P33261 whole entry, looked up): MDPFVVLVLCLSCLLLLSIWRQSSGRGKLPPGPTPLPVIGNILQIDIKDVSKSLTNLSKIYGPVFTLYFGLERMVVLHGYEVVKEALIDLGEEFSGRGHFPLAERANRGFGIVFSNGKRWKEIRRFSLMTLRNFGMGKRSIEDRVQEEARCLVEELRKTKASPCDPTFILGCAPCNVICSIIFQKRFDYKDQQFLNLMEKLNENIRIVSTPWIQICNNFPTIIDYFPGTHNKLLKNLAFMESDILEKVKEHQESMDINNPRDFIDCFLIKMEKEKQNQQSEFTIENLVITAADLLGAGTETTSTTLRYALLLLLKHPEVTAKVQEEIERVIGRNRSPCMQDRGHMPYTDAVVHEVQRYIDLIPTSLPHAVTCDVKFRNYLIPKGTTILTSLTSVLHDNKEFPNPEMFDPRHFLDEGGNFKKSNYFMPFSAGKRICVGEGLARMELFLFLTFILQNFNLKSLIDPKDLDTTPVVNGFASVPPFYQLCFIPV
Method in brief: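 P450-Glo CYP2C19 screening system; proluciferin substrate; DMSO compound stocks; 10 min RT preincubation; NADPH regeneration, 1 h at 37C; luciferin detection reagent, 20 min RT; luminescence as RLU.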

[4] = biological target: Cytochrome P450 2C9 (Homo sapiens) (UniProt P11712); assay: Cytochrome P450 Family 2 Subfamily C Member 9 (CYP2C9) small molecule antagonists: luciferase reporter qHTS assay (AID 1671198); also: nearly all actives have a fitted effect of over 50% in size; also: potency is read from the fitted curve at half-maximal effect
Cytochrome P450 2C9 (Homo sapiens), sequence (P11712 whole entry, looked up): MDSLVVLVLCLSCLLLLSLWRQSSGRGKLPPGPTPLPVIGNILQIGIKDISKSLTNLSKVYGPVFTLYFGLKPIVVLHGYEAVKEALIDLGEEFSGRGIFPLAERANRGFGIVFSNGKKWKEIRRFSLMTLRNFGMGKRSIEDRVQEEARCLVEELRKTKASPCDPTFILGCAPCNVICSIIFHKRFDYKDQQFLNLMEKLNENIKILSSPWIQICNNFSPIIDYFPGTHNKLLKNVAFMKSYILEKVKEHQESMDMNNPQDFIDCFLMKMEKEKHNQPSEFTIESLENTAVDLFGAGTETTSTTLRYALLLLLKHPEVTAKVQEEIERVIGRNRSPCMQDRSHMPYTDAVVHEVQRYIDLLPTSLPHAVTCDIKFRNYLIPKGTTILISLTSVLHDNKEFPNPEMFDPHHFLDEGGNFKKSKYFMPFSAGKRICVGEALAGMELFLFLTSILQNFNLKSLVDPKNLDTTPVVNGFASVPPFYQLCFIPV
Method in brief: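 P450-Glo proluciferin substrate with CYP2C9 enzyme; 10 min RT preincubation, then NADPH regeneration 1 h at 37C; luciferin detection reagent 20 min RT, luminescence in relative luminescence units.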

[5] = biological target: Cytochrome P450 1A2 (Homo sapiens) (UniProt P05177); assay: Cytochrome P450 Family 1 Subfamily A Member 2 (CYP1A2) small molecule antagonists: luciferase reporter qHTS assay (AID 1671199); also: nearly all actives have a fitted effect of over 50% in size; also: potency is read from the fitted curve at half-maximal effect
Cytochrome P450 1A2 (Homo sapiens), sequence (P05177 whole entry, looked up): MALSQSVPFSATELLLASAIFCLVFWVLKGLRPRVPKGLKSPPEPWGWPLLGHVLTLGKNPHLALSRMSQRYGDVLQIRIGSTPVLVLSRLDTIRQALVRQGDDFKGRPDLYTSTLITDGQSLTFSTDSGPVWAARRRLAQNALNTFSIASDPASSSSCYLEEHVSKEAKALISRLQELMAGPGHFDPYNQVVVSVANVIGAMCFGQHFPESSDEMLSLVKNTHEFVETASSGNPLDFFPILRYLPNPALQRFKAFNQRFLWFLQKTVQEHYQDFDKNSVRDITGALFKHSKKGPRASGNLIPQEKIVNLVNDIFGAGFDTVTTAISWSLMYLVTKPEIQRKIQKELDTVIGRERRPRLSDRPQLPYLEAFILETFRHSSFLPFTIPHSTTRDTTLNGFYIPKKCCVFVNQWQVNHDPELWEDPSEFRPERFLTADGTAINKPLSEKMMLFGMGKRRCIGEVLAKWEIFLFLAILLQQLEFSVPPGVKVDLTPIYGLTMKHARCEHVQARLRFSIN
Method in brief: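 CYP1A2 turnover of a luminogenic substrate was quantified after 1 h with NADPH regeneration at room temperature. Furafylline served as positive control.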

[6] = biological target: Voltage-gated inwardly rectifying potassium channel KCNH2 (Homo sapiens) (UniProt Q12809); assay: Human Ether-a-go-go-Related Gene (hERG) channel small molecule antagonists: fluorescence cell-based qHTS assay (AID 1671200)
Voltage-gated inwardly rectifying potassium channel KCNH2 (Homo sapiens), sequence (Q12809 whole entry, looked up): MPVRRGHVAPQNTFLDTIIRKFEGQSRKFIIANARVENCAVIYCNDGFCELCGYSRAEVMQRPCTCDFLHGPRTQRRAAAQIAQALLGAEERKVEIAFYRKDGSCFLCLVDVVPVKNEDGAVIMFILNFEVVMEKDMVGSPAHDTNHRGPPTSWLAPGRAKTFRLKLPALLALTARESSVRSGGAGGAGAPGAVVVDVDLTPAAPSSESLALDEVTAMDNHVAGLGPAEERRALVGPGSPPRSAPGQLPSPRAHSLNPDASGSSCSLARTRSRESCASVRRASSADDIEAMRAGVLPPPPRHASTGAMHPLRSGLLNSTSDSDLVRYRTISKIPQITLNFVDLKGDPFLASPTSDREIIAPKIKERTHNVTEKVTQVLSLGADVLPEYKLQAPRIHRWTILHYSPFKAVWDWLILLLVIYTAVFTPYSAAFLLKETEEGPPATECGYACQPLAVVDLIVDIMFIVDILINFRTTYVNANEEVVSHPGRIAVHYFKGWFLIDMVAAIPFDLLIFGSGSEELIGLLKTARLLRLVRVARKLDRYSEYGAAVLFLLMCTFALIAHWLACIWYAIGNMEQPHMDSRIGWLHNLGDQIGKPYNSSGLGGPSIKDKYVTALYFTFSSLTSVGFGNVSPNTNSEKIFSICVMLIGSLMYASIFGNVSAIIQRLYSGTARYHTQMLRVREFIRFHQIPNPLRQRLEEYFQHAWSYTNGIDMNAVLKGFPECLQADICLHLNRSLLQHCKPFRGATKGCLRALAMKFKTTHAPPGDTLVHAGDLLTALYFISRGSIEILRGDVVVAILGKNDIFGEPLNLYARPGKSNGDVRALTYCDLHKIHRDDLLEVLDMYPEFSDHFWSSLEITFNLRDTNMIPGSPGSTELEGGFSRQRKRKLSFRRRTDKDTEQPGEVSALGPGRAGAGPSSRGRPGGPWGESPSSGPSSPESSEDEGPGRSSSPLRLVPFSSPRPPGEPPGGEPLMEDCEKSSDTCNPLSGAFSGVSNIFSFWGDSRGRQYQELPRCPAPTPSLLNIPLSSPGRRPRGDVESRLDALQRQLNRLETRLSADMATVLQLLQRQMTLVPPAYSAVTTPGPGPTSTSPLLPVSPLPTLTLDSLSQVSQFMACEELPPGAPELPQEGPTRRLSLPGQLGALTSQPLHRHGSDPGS
Method in brief: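 Cell line hERG-U2OS; dye FluxOR II, 1 h RT dark; Tl+ stimulus; ex 480/em 540 nm, read each second for 2 min.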

[7] = biological target: Cytochrome P450 3A4 (Homo sapiens) (UniProt P08684); assay: Cytochrome P450 Family 3 Subfamily A Member 4 (CYP3A4) small molecule antagonists: luciferase reporter qHTS assay (AID 1671201); also: nearly all actives have a fitted effect of over 50% in size; also: potency is read from the fitted curve at half-maximal effect
Cytochrome P450 3A4 (Homo sapiens), sequence (P08684 whole entry, looked up): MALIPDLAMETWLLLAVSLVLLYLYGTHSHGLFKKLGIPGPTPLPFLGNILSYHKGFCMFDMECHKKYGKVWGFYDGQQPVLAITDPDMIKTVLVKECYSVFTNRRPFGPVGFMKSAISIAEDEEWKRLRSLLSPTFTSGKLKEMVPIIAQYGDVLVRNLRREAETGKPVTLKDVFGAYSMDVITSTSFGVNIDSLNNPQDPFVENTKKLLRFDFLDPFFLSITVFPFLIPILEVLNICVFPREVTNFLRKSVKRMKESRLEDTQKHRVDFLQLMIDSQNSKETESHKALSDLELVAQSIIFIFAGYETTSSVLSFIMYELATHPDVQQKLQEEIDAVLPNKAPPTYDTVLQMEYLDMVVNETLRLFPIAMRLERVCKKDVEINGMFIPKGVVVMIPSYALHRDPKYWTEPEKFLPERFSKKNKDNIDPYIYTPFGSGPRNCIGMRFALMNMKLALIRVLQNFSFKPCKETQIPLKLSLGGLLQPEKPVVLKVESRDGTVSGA
Method in brief: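 Room-temperature assay throughout: 10 min compound–enzyme/substrate preincubation, 1 h reaction after NADPH regeneration solution, 20 min detection. Luciferin formed from proluciferin substrate is quantified by luminescence.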

[8] = biological target: Acetylcholinesterase (Homo sapiens) (UniProt P22303); assay: Acetylcholinesterase (AChE) small molecule antagonists: enzyme-based qHTS assay with human liver microsomes (AID 1347399; calls by dose curve; also: nearly all actives have a fitted effect of over 60% in size; also: potency is read from the fitted curve at half-maximal effect); details: Potency: qHTS inhibition
Method in brief: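 Recombinant human AChE (50 mU/mL in the enzyme mix) and human liver microsomes (0.25 mg/mL final) were preincubated with compound and NADPH (0.25 mg/mL final) for 30 min at 37 C. Acetylthiocholine/DTNB was then added; thiocholine was read colorimetrically after 10 min at room temperature.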

SMILES	Potency [1]	Potency [2]	Potency [3]	Potency [4]	Potency [5]	Potency [6]	Potency [7]	Potency [8]
OC[C@@H](O)[C@H]1O[C@@H]2O[C@H](C(Cl)(Cl)Cl)O[C@@H]2[C@H]1O	inactive	inactive	35.5 µM (active) and inactive	inactive	inactive	inactive	inactive	
O=C(O)C1C(C(=O)O)C2(Cl)C(Cl)=C(Cl)C1(Cl)C2(Cl)Cl (stereo not given)	inactive	inactive	inactive	inactive	inactive	inactive	inactive	inactive
Oc1c(Br)cc(Br)cc1Br	inactive	inactive	inactive	63.4 µM (active) and 39.9 µM (active) and inactive	35.7 µM (active) and 63.3 µM (active) and inactive	inactive	inactive	
Cc1cccc(C)c1NC(=O)CN1CCCC1=O	inactive	inactive	inactive	inactive	inactive	inactive	inactive	
C=CC#N	inactive	inactive	inactive	inactive	inactive	inactive	inactive	inactive
CN1C(=O)CCS(=O)(=O)C1c1ccc(Cl)cc1 (stereo not given)	inactive	inactive	28.3 µM (active)	inactive		inactive	inactive	inactive
CCOP(=S)(OCC)Oc1cc(C)nc(C(C)C)n1	35.8 µM (active) and 56.4 µM (active)	inactive	56.7 µM (active) and 502 nM (active) and 692 nM (active)	35.8 µM (active) and 2.83 µM (active) and 2.45 µM (active)	6.33 µM (active) and 4.07 µM (active)	inactive		inactive and 8.71 µM (active)
O=C(O)Cc1ccccc1	inactive	40 µM (active) and 12.3 µM (active)	inactive	inactive	63.4 µM (active) and inactive	inactive	inactive	
COP(=S)(OC)SCN1C(=O)c2ccccc2C1=O	inactive	35.8 µM (active) and 35.6 µM (active) and 15.5 µM (active)	715 nM (active) and 710 nM (active) and 436 nM (active)	4.02 µM (active) and 2.52 µM (active) and 1.74 µM (active)	10.1 µM (active) and 10 µM (active) and 6.92 µM (active)	inactive		inactive
C[C@H]1C(=O)O[C@@H]2CCN3CC=C(COC(=O)[C@](C)(O)[C@]1(C)O)[C@H]23	inactive	inactive and 30.9 µM (active)	inactive	inactive	inactive	inactive	inactive	inactive
CN(C)C(=O)Cl	inactive	inactive	inactive	inactive	inactive	inactive	inactive	inactive
CSc1nnc(C(C)(C)C)c(=O)n1N	inactive	31.4 µM (active)	inactive	inactive		inactive	inactive	inactive
Cc1cc(Cl)ccc1OC(C)C(=O)O (stereo not given)	inactive	inactive	78.3 µM (active) and inactive	44.1 µM (active) and inactive	inactive	inactive	inactive	
CCNc1nc(Cl)nc(NC(C)C)n1	inactive	inactive	inactive	inactive	24.9 µM (active) and 22.4 µM (active)	inactive	inactive	
O=[N+]([O-])c1ccc(Cl)c(Cl)c1	inactive	inactive	71.1 µM (active) and inactive		inactive and 22.4 µM (active)	inactive	inactive	inactive
COC(=O)Nc1cccc(OC(=O)Nc2cccc(C)c2)c1	inactive	inactive	35.6 µM (active)	inactive	7.1 µM (active) and 17.8 µM (active)	inactive	inactive	
Cc1cccc(C)c1N	inactive	11.1 µM (active) and inactive	inactive	inactive	inactive	inactive	inactive	inactive
Nc1nc(N)nc(NC2CC2)n1	inactive	inactive	inactive	inactive	inactive	inactive	inactive	inactive
OCc1ccco1	inactive	inactive	inactive	inactive and 44.8 µM (active)	inactive	inactive	inactive	inactive
O=C(O)CCCc1ccc(N(CCCl)CCCl)cc1	inactive	inactive	inactive	inactive	inactive	inactive	inactive	

SMILES	Potency [1]	Potency [2]	Potency [3]	Potency [4]	Potency [5]	Potency [6]	Potency [7]	Potency [8]
O=C(O)c1cc(Oc2ccc(C(F)(F)F)cc2Cl)ccc1[N+](=O)[O-]	inactive	inactive	inactive and 71 µM (active)	21.9 µM (active) and 35.6 µM (active) and 31.9 µM (active)	inactive	inactive	inactive	inactive
O=C(O)C(Br)Br	inactive	inactive	inactive	inactive	inactive	inactive	inactive	
Cc1cc(O)ccc1Cl	inactive	inactive	25.6 µM (active) and inactive	inactive	36.2 µM (active) and 44.8 µM (active) and 17.4 µM (active)	inactive	inactive	
CNC(=O)Oc1cccc2ccccc12	3.56 µM (active)	39.6 µM (active) and inactive	35.3 µM (active) and 63.3 µM (active) and 17.4 µM (active)	28 µM (active) and inactive	3.14 µM (active) and 8.94 µM (active)	inactive	inactive	inactive and 89.4 µM (active)
COP(=S)(OC)Oc1ccc(SC)c(C)c1	inactive	39.5 µM (active) and 39.9 µM (active)	1.57 µM (active) and 710 nM (active) and 1.1 µM (active)	7.02 µM (active) and 6.33 µM (active) and 6.92 µM (active)	1.98 µM (active) and 2.24 µM (active) and 1.62 µM (active)	inactive		inactive
Cl[C@H]1OCCO[C@@H]1Cl	inactive	19.6 µM (active)		inactive	inactive	inactive	inactive	inactive
FC(F)(F)c1ccc(Cl)cc1	inactive	inactive	inactive	inactive		inactive	inactive	inactive
CCCCC(CC)C(=O)Cl (stereo not given)	inactive	inactive	inactive	inactive	inactive and 63.3 µM (active)	inactive	inactive	inactive
C=CCN=C=S	inactive	inactive	40.8 µM (active) and inactive	inactive	inactive	inactive	inactive	
CCOC(=O)CC(SP(=O)(OC)OC)C(=O)OCC (stereo not given)	954 nM (active) and 1.42 µM (active)	inactive	53.6 µM (active)	67.5 µM (active) and 71 µM (active)	75.8 µM (active) and 71 µM (active)	inactive	inactive	
COC(C)(C)CCCC(C)C/C=C/C(C)=C/C(=O)OC(C)C (stereo not given)		inactive	24.5 µM (active)	62.2 µM (active) and 17.4 µM (active)	inactive	inactive	inactive	inactive
CC(=O)C1CCOC1=O (stereo not given)	inactive	inactive	inactive	inactive	inactive	inactive	inactive	
CCOc1ccc(N)cc1	inactive	31.8 µM (active) and 39.9 µM (active)	40 µM (active) and inactive		35.7 µM (active)	inactive	inactive	
CN(C)C(=O)Nc1cccc(C(F)(F)F)c1		inactive	inactive	inactive	2.88 µM (active) and 3.99 µM (active)	inactive	inactive	inactive
C=C(C)C(=O)OCC(CC)CCCC (stereo not given)	inactive	inactive	40.7 µM (active) and inactive	inactive	inactive	inactive	inactive	
CC[N+](=O)[O-]		inactive	72.5 µM (active) and inactive	inactive	inactive	inactive	inactive	inactive
Cc1cccc(N)c1C	inactive	71 µM (active)	inactive and 31.7 µM (active)		36.9 µM (active) and 20 µM (active)	inactive	36.9 µM (active)	
CNc1cnn(-c2cccc(C(F)(F)F)c2)c(=O)c1Cl	inactive	inactive	6.85 µM (active) and 31.7 µM (active)		5.44 µM (active) and 10 µM (active)	inactive	34.3 µM (active)	
[N-]=[N+]=CC(=O)OC[C@H](N)C(=O)O		inactive and 30.9 µM (active)	inactive	inactive	inactive	inactive	inactive	inactive
